High-throughput results as filed in PubChem.
KCNQ2 pot: enhances the rat KCNQ2 potassium channel | CHO-K1 KCNQ2, FluxOR thallium flux fluorescence; hits give high values | 310,000 compounds, 0.54% hits | B-score at 10 µM;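 active = fluorescence ratio B-score at least 3 SD of library B-scores, with initial fluorescence B-score within 3 of them, cut at about 5.3 in these data; same plate scores as AID 2156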;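 also: B-score of peak minus minimum over baseline fluorescence ratio after K+ and Tl+ stimulus; positive B-score means potentiation of KCNQ2 with more thallium influx and brighter signal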
KCNQ2 block: blocks the rat KCNQ2 potassium channel; O88943; B-score at 10 µM; CHO-K1 KCNQ2, FluxOR thallium flux, 20 min; hits give low values; 310,000 compounds, 1.1% hits;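 active = fluorescence ratio B-score at most minus 3 library SDs, with starting brightness B-score within 2 library SDs, cut at about -5.5 in these data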
* hit, by the source's call; i = inactive; x = no result shown. Most compounds without a hit are left out; they make up all but 1.6% or so of the library.

SMILES | KCNQ2 pot | KCNQ2 block
COc1ccc(C2c3c(oc4ccc(Cl)cc4c3=O)C(=O)N2CCN2CCOCC2)cc1 (configuration not stated) | -6.6 | -6.6*
O=[N+]([O-])c1ccc(-c2csc(N3CCc4ccccc4C3)n2)cc1 | x | i
CC(=O)N1c2ccc(S(=O)(=O)N3CCC(C(=O)NCc4ccccc4Cl)CC3)cc2CC1C (configuration not stated) | x | i
COc1ccc(C(C(=O)NC2CCCC2)N(C(=O)c2snc(-c3ccc(F)cc3)c2N)c2ccc(OC)cc2)cc1 (configuration not stated) | -5.7 | -5.7*
CC(C)C[C@H](NC(=O)OC(C)(C)C)c1nnc(SCc2ccccc2)o1 | -6.9 | -6.9*
CCOC(=O)c1c(-c2ccccc2)csc1NC(=O)CCN1C(=O)c2ccccc2C1=O | x | i
CCCC1S/C(=N/N=C/c2ccc(OC)cc2)N(Cc2ccccc2)C1=O (configuration not stated) | -6.2 | -6.2*
NC(=O)CSCc1cccc(Br)c1 | x | i
Cc1onc(-c2c(F)cccc2Cl)c1C(=O)N(C)CCc1ccccn1 | 0.73 | i
Cn1c(=O)c([N+](=O)[O-])c(Cl)c2ccccc21 | -6.2 | -6.2*
Cc1ccn2c(c1)nc(=O)c1cc(S(=O)(=O)N3CCCCC3)ccc12 | 0.92 | i
C[C@@H]1CC=C[C@H]2[C@H]1C(=O)N(Cc1ccccc1)[C@H]2c1ccc(-c2ccoc2)cc1F | -6.9 | -6.9*
CCn1c(NCc2cccc(OC)c2OC)nc2ccccc21 | -6.1 | -6.1*
COc1ccc(NC(=O)c2ccco2)cc1NC(=O)c1cccc(F)c1 | x | i
Cc1cc(C)n(-c2nc3ccccc3c(=O)n2OCC(=O)N(C)C)n1 | 0.04 | i
CCOC(=O)c1c(C=O)c(C)n(Cc2ccccc2Cl)c1C | -5.8 | -5.8*
CCN1CCN(C(c2cccs2)C(C)NC(=S)NC2CCCCC2)CC1 (configuration not stated) | x | i
COc1ccc(S(=O)(=O)Nc2cccc(-c3ccc4nncn4n3)c2)c(OC)c1 | x | i
COc1ccccc1N1CCN(C(=O)C(C)N(c2ccc(C)cc2)S(C)(=O)=O)CC1 (configuration not stated) | x | i
O=C(Nc1cccc2ccccc12)N(CCO)C1CCS(=O)(=O)C1 (configuration not stated) | x | i
O=C(Nc1cccc(Cl)c1)N(CCN1CCOCC1)Cc1cccc(Cl)c1 | -7.3 | -7.3*
Cc1ccc(C)c(-c2cc(C(=O)Nc3cccc(C(=O)O)c3)c3ccccc3n2)c1 | x | i
O=C(CSCc1ccccc1Br)NNC(=S)NCc1ccco1 | x | i
Cc1ccc2cc(C#N)c(NCCNC(=S)NCCCN(C)C)nc2c1C | x | i
Cc1cccc(C)c1NS(=O)(=O)c1c(C(=O)N2CCCCC2)c(C)n(C)c1C | x | i
SMILES | KCNQ2 pot | KCNQ2 block
Oc1c(Br)cc(Br)cc1C=NCc1ccc(F)cc1 | 11* | i
COc1cc([N+](=O)[O-])ccc1NC(=O)CSc1n[nH]c(C(C)C)n1 | 1.4 | i
O=C(CCC(=O)N1CCOc2ccc(Cl)cc21)NCCCN1CCN(c2ccccc2F)CC1 | 1.1 | i
CN(Cc1ccccc1)C(NC(=O)c1ccco1)C(Cl)(Cl)Cl (configuration not stated) | 0.56 | i
COc1ccccc1N1CCN(C(=O)CCNS(=O)(=O)c2cc(Br)cnc2N)CC1 | 1.6 | i
CC1=NN(C(=O)c2ccc(Cn3nc(C)c(Br)c3C)cc2)C(O)(C(F)(F)F)C1 (configuration not stated) | 13* | i
CC(C)(C)C(=O)[C@H]1[C@H](c2ccccc2)[C@@]2(N=C(c3ccccc3)OC2=O)C2c3ccccc3C=NN21 (some centres not stated) | -6.2 | -6.2*
CCCc1cc(C(=O)N2CCCN(C)CC2)cs1 | 1.6 | i
CC(C)(C)c1nnc(NS(=O)(=O)c2cc(Cl)ccc2Cl)s1 | 1.9 | i
COc1ccc(OC)c(NC(=O)c2[nH]c(C)c(C(C)=O)c2C)c1 | 0.07 | i
Nc1nc(CCOc2ccc(F)cc2)cs1 | 0.99 | i
CC(=O)c1ccc(S(=O)(=O)N2CCN(C(=O)CSc3ccc(C)c(C)c3)CC2)cc1 | x | i
CCOC(=O)c1c(OCCO)nn(-c2ccccc2)c1N | 0.05 | i
C(#Cc1ccccc1)CN1CCCCC1 | 6.3* | i
Fc1ccccc1C1CC(c2ccco2)=Nc2ccccc2S1 (configuration not stated) | -7.3 | -7.3*
CS(=O)(=O)N1CCN(c2ccc(NC(=S)NC(=O)c3cccs3)cc2)CC1 | x | i
